Experiment [1] concerns the target Lysosomal acid glucosylceramidase (Homo sapiens) (UniProt P04062). Description: Glucocerebrosidase-p2 (AID 348; in the data active = potency below about 10 µM; note: potency is the fitted concentration of half-maximal effect). The conditions noted are these: purified GBA, blue fluorogenic substrate, 40 min. An outline of the steps:
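Compounds titrated from 0.6 nM upwards against 0.2 nM enzyme in pH 5.9 citric acid/KH2PO4, taurocholate, tween-20; blue fluorogenic substrate 80 uM, 40 min room temperature, stopped and read Ex 365/Em 440 for AC50.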

Experiment [2] in a line: AP1 Signaling Pathway (AID 357).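 Note: ME-180 reporter cells stimulated with EGF at its EC50 level; % is set by controls: 0 for no effect and ±100 for the full control effect.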 The conditions noted are these: ME-180 AP-1-bla reporter, EGF-induced, beta-lactamase ratio, 5 h; at 7.69 µM (top of the series) unless noted. Summed up:
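Modulation of EGF-driven AP-1 transcription was assessed with a beta-lactamase reporter in ME-180 cells. Compound and EC50 EGF were co-incubated 5 hours at 37 °C before 2.5-hour CCF4 loading at room temperature and dual-emission reading.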

Experiment [3] can be described thus: NFAT Signaling Pathway (AID 444).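 Note: carbachol stimulus at about its EC50 of 1 µM final; % is set by controls: 0 for no effect and ±100 for the full control effect.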 The conditions noted are these: Jurkat NFAT-bla M1, carbachol, beta-lactamase ratio, 5 h; at 7.69 µM (top of the series) unless noted. An outline of the steps:
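Jurkat cells with NFAT-driven β-lactamase reporter and co-expressed M1 receptor, stimulated with carbachol (final 1 uM, ~EC50), compound titration, 5 h at 37 °C. CCF4 loaded 1 h at RT; 460/530 nm ratio gave %activity and AC50.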

Experiment [4] is described as follows: Stat Signaling Pathway (AID 446).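 Note: ME-180 cervical cancer cells given 40 pM IL-6 alongside compound; SIE-controlled beta-lactamase reporter measured as 460/530 nm FRET emission ratio; % is set by controls: 0 for no effect and ±100 for the full control effect.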 The conditions noted are these: ME-180 SIE beta-lactamase reporter, IL-6 stimulated, 5 h; at 7.69 µM (top of the series) unless noted. Summed up:
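ME-180 cells carrying a SIE-driven beta-lactamase reporter are stimulated with 40 pM IL-6 for 5 h at 37C in the presence of compound. The 460/530 nm FRET substrate ratio is read after 2.5 h at RT. Data are normalised to 300 pM IL-6 and to 125 nM JAK inhibitor controls.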

Experiment [5] concerns the target Glucocorticoid receptor (Homo sapiens) (UniProt P04150). Description: GR-GFP Redistribution (AID 450;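 active = compounds whose dose series gives a full or clear partial fitted curve of increased nuclear translocation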; note: potency is the fitted concentration of half-maximal effect). The conditions noted are these: U2OS GR-GFP nuclear translocation, laser cytometry, 2 h.
Experiment [6] has the same target. Description: GR-EFC Redistribution (AID 451; calls by dose curve; note: potency is the fitted concentration of half-maximal effect). The conditions noted are these: CHO-K1 GR-EFC translocation, beta-gal luminescence, 2 h. Summed up:
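CHO-K1 cells expressing nuclear EA and GR-ED fragments of b-gal; compounds titrated up to 46 uM final, 2 h at 37 C. GR nuclear translocation read as complemented b-gal luminescence after 1 h RT detection.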

For experiment [7], the target named is Mitogen-activated protein kinase 10 (Mus musculus) (UniProt Q61831). Description: JNK3 AlphaScreen Assay (AID 530).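 Note: kinase came from lysate of stimulated human HepG2 cells; signal reports phosphorylation of biotinylated GST-cJun 1-79 at Ser73 with 10 µM ATP; % is set by controls: 0 for no effect and ±100 for the full control effect.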 The conditions noted are these: JNK3 lysate, c-Jun phosphorylation; series mostly up to 11.4 µM. Summed up: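 Pre-activated (IL-1β/TNFα) JNK3 in HepG2 lysates phosphorylates biotin-GST-cJun(1-79), 10 uM ATP; anti-phospho-cJun(Ser73) AlphaScreen read at room temperature, pH 7.6 Tris buffer. Compounds pre-incubated 15 min as titrations.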
(Alpha assays give light when donor and acceptor beads are brought close together.)

For experiment [8], the target named is 3',5'-cyclic-AMP phosphodiesterase 4B (Homo sapiens) (UniProt Q07343). Description: qHTS Assay for Inhibitors of PDE-IV (AID 607; active = well fitted activation curve with a large enough effect in the main read-out, with a control signal flat, not every such curve was filed as active; note: % of control where 0% means no effect). The conditions noted are these: HEK293 ACTOne CNG channel cells, membrane potential fluorescence; series mostly up to 22.9 µM. Summed up:
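HEK293 ACTOne cells with CNG channel (1000/well), endogenous PDE4; membrane potential dye, compounds up to 22.9 uM final. Fluorescence Ex 535/Em 590; RO 20-1724 (100 uM final) as reference.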

Experiment [9] has as its target Cytochrome P450 3A4 (Homo sapiens) (UniProt P08684). Description: qHTS Assay for Activators of Cytochrome P450 3A4 (AID 885; active = well fitted curve in the direction sought with a large enough effect; an effect the other way counts as inactive or inconclusive; note: nearly all actives have a fitted effect of over 65% in size). The conditions noted are these: recombinant CYP3A4, Luciferin-PPXE luminescence, 60 min; series mostly up to 11.4 µM. An outline of the steps: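 Human CYP3A4 (20 nM) with Luciferin-PPXE at 25 uM (its KM) in 200 mM KPO4; 10 min compound preincubation, then NADPH regeneration and 60 min reaction at RT. Luciferin read by luminescence; normalized to 57 uM ketoconazole full inhibition.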
On the technique in general: In qHTS, concentration-response curves come from the screen itself.

Experiment [10] is described as follows: qHTS Assay for Identification of Small Molecule Agonists for Hypoxia Response Element Signaling Pathway (AID 914; active = well fitted activation curve with a large enough effect in the signal ratio, with a control signal flat, not every such curve was filed as active; the % refers to the signal ratio; note: % of control where 0% means no effect). The conditions noted are these: ME-180 (cervical carcinoma) HRE-bla reporter, beta-lactamase ratio, CoCl2, 17 h; activation: stronger effect = higher value. An outline of the steps:
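In Opti-MEM containing 0.5% dialyzed FBS and 10 mM HEPES, ME-180 HRE-bla cells received a compound titration and EC50 CoCl2. They were incubated 17 hours, then CCF4-loaded 2.5 hours at room temperature before ratio reading.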

The target of experiment [11] is Cytochrome P450 2C19 (Homo sapiens) (UniProt P33261). Description: qHTS Assay for Inhibitors and Substrates of Cytochrome P450 2C19 (AID 899; active = well fitted curve in the direction sought with a large enough effect; an effect the other way counts as inactive or inconclusive; note: nearly all actives have a fitted effect of over 60% in size; note: potency is the fitted concentration of half-maximal effect). The conditions noted are these: recombinant CYP2C19, luciferin-H EGE luminescence; series mostly up to 11.4 µM. Summed up:
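Luminescent read-out of luciferin formed from Luciferin-H EGE (10uM, equal to KM). Enzyme 5nM in 50mM KPO4; compound added, 10 min at 37C, then NADPH regenerating system for 60 min at 37C. Full inhibition defined by 57uM ketoconazole.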

The target of experiment [12] is Cytochrome P450 2D6 (Homo sapiens) (UniProt P10635). Description: qHTS Assay for Inhibitors and Substrates of Cytochrome P450 2D6 (AID 891; active = well fitted curve in the direction sought with a large enough effect; an effect the other way counts as inactive or inconclusive; note: nearly all actives have a fitted effect of over 60% in size; note: potency is the fitted concentration of half-maximal effect). The conditions noted are these: recombinant CYP2D6, luciferin-ME EGE luminescence; series mostly up to 11.4 µM. Summed up: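 Human CYP2D6 (5 nM) with 30 uM Luciferin-ME EGE (at Km) in 100 mM KPO4, compound preincubated 10 min, then NADPH regeneration system for 60 min at room temperature. Luciferin read by luminescence; normalized to 1.43 uM quinidine.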
Sequence of Cytochrome P450 2D6 (Homo sapiens) (P10635 whole entry, looked up): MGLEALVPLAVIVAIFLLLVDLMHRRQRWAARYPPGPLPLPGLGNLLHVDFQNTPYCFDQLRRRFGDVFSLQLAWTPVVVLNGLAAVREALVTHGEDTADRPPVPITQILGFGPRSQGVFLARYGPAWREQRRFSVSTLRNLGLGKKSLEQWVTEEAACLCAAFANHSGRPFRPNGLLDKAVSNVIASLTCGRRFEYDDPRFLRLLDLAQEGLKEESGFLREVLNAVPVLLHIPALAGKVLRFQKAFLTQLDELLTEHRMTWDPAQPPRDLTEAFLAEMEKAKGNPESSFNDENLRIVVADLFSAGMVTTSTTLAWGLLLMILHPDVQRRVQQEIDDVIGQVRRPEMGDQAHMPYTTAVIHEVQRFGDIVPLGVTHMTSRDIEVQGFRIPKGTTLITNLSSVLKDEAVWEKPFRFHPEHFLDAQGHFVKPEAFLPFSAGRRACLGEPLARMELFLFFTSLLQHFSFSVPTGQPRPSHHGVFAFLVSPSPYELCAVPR

Structures are written as SMILES. A number with no mark means an inactive call. Records with an inconclusive call do not appear. Active and inactive are the calls of the source. Unless noted, calls come from the whole dose curve; as a rule, active = well fitted curve in either direction with a large enough effect (not every such curve was filed as active); inconclusive = small, poorly fitted or top-dose-only effect, or another doubt; inactive = flat fitted curve, though single readings scatter. Some results are limits rather than exact numbers.

Sequence of 3',5'-cyclic-AMP phosphodiesterase 4B (Homo sapiens) (Q07343 whole entry, looked up): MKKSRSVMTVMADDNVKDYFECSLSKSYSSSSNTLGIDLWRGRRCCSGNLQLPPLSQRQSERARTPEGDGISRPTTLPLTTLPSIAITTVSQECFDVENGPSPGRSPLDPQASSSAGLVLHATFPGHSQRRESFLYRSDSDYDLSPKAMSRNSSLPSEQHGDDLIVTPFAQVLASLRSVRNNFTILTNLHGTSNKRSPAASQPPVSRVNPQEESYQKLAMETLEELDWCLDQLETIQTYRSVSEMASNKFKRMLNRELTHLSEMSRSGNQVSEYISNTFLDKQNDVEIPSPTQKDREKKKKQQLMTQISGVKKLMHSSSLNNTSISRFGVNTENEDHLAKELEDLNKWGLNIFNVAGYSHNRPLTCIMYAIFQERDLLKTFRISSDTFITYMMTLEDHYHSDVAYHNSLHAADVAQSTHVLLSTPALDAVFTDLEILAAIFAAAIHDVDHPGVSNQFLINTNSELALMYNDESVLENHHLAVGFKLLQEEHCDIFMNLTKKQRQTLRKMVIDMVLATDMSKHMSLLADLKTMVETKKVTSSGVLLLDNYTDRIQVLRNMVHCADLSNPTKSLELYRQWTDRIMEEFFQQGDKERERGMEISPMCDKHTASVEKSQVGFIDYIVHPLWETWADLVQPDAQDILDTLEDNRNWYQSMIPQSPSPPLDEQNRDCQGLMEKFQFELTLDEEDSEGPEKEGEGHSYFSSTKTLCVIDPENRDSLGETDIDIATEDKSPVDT
Sequence of Lysosomal acid glucosylceramidase (Homo sapiens) (P04062 whole entry, looked up): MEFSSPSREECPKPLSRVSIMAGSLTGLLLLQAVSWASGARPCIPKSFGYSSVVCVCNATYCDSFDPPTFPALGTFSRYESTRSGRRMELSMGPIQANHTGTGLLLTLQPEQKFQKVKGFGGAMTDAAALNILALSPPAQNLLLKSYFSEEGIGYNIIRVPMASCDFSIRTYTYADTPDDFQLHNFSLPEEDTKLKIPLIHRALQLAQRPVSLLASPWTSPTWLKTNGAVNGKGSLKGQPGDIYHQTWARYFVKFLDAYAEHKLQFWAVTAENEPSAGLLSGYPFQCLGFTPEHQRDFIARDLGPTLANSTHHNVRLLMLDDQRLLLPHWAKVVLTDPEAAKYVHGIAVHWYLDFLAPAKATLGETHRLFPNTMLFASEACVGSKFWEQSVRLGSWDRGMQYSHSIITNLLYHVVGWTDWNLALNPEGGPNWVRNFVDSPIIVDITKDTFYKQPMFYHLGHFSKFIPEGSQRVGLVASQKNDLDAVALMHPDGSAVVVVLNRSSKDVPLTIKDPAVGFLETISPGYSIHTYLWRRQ
Sequence of Cytochrome P450 2C19 (Homo sapiens) (P33261 whole entry, looked up): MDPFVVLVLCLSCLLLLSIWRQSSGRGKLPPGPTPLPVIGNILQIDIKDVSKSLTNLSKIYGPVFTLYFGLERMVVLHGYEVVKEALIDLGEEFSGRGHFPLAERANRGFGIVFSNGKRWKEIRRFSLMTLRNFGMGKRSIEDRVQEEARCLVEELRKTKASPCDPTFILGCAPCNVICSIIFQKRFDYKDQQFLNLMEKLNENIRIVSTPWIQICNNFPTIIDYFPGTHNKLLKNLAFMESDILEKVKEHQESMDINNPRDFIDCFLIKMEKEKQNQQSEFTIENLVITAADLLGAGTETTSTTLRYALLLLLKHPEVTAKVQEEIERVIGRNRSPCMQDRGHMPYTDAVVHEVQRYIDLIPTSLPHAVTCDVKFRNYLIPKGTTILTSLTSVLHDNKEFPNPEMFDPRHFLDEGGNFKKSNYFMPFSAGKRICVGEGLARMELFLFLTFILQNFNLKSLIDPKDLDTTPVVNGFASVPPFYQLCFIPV
Sequence of Glucocorticoid receptor (Homo sapiens) (P04150 whole entry, looked up): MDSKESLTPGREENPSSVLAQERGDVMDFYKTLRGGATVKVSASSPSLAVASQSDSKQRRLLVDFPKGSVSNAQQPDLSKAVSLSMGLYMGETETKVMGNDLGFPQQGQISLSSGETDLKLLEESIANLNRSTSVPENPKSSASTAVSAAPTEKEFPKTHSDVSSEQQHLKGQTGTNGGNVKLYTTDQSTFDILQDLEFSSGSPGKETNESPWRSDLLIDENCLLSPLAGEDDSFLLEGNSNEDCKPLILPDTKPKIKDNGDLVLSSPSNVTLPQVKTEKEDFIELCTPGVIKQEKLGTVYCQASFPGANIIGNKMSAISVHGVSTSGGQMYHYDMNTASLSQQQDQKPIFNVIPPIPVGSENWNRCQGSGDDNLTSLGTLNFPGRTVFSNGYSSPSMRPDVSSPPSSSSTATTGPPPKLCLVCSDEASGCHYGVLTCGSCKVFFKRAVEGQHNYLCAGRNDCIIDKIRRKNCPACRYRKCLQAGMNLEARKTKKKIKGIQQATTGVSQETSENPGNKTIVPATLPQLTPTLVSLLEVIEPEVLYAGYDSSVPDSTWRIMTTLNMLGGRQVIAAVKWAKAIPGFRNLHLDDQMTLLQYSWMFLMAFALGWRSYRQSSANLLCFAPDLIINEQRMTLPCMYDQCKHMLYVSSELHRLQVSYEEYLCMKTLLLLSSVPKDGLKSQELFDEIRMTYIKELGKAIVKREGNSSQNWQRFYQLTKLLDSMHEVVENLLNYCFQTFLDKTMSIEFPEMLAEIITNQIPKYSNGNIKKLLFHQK
Sequence of Cytochrome P450 3A4 (Homo sapiens) (P08684 whole entry, looked up): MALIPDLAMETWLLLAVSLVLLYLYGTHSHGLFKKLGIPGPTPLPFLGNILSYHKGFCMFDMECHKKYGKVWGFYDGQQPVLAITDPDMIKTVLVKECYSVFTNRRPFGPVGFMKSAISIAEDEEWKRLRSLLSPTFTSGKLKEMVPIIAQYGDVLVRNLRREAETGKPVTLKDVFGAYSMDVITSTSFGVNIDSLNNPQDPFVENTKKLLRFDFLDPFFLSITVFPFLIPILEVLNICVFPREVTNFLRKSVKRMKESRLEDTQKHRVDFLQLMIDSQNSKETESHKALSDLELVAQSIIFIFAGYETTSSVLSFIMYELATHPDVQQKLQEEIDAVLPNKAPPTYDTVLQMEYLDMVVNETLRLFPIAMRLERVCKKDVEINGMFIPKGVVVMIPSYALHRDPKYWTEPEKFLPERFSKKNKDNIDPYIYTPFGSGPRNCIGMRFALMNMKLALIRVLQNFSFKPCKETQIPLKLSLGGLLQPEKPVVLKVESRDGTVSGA

For `CC(=O)n1c(COS(C)(=O)=O)nc2ccccc21`, the Potency was more than 11.4 µM in experiment [1], more than 46 µM in experiment [5] and more than 9.22 µM in experiment [6]. Besides, the activity change, negative = inhibition is -2.19% in experiment [2] and 8.51% in experiment [3]. In addition, the activity, negative = inhibition in experiment [4] is -1.19%. In addition, the Potency entry in experiment [7], in experiment [8] and in experiment [9] was “inactive” throughout.
On to `CC(C)Cn1cnc2c(SCc3ccccn3)nc(N)nc21`, for which the Potency was more than 11.4 µM in [1], more than 46 µM in experiment [5] and more than 9.22 µM in [6]. Further, the results for the activity change, negative = inhibition in experiment [2] and in experiment [3] were -13.7% and 8.93%, respectively. The activity, negative = inhibition in experiment [4] was -1.91%. Further, the Potency result in [7] and in [8] was “inactive” throughout. For the same compound, the activation in experiment [10] is 13.1%.
With `NS(=O)(=O)c1nc(S(=O)(=O)O)c2[nH]cnc2n1`, the Potency in [1] was more than 11.4 µM; in experiment [5] it was more than 46 µM; in experiment [6], more than 9.22 µM. Also, the activity change, negative = inhibition is 7.59% in experiment [2] and 2.24% in experiment [3]. In addition, the activity, negative = inhibition in experiment [4] is 2.49%. The Potency result in experiment [7], in [8] and in [11] was “inactive” in each case.
Consider `CC(=O)[C@H](C(=N)C#N)C(=O)Nc1ccccc1`, for which the Potency in experiment [1] was more than 11.4 µM; in experiment [5] it was more than 46 µM; in experiment [6], more than 9.22 µM. The activity change, negative = inhibition was -0.768% in [2] and -3.12% in experiment [3]. In addition, the activity, negative = inhibition in experiment [4] is 13.1%. Moreover, the Potency result in experiment [7], in experiment [8] and in [11] was “inactive” throughout.
With `C[C@H](C(=O)c1ccncc1)c1ccccn1`, the figures for the Potency in experiment [1], in experiment [5] and in [6] were more than 11.4 µM, more than 46 µM and more than 9.22 µM, respectively. The figures for the activity change, negative = inhibition in experiment [2] and in experiment [3] were 0.391% and -8.81%, respectively. In addition, the activity, negative = inhibition in experiment [4] is 8.11%. Further, the Potency result in experiment [7], in [8] and in [9] was “inactive” each time.
With `Cc1cc(=O)[nH]c2cc3oc4ccccc4c3cc12`, the results for the Potency in [1], in [5] and in experiment [6] were more than 11.4 µM, more than 46 µM and more than 9.22 µM, respectively. In addition, the figures for the activity change, negative = inhibition in experiment [2] and in [3] were 6.73% and 8.67%, respectively. Further, in experiment [4], the activity, negative = inhibition is -1.36%. In addition, the Potency entry in experiment [7] and in [8] was “inactive” in each case. For the same compound, in [10], the activation was -6.85%.
`CN1CCN(CN2C(=O)C3C4C=CC(C3C2=O)C2C3C(=O)N(CN5CCN(C)CC5)C(=O)C3C42)CC1` (configuration not stated): the Potency in experiment [1] is more than 11.4 µM; in [5] it was more than 46 µM; in [6] it was more than 9.22 µM. Also, the figures for the activity change, negative = inhibition in experiment [2] and in experiment [3] were 4.11% and 4.36%, respectively. For the same compound, the activity, negative = inhibition in experiment [4] is 11%. Besides, the Potency result in experiment [7], in [8] and in [12] was “inactive” throughout.
With `c1ccc2sc(SCN(C3CCCCC3)C3CCCCC3)nc2c1`, the Potency in [1] is more than 11.4 µM; in experiment [5] it was more than 46 µM; in experiment [6] it was more than 9.22 µM; in experiment [12], 1.58 µM (active). Also, the activity change, negative = inhibition was 4.99% in experiment [2] and -7.96% in [3]. In addition, the activity, negative = inhibition in [4] was -3.43%. The Potency entry in experiment [7] and in experiment [8] was “inactive” in each case.
Regarding `NS(=O)(=O)c1cc(C(=O)O)c(Cl)c([N+](=O)[O-])c1Cl`, the Potency in experiment [1] was more than 11.4 µM; in experiment [5] it was more than 46 µM; in experiment [6] it was more than 9.22 µM. The activity change, negative = inhibition in experiment [2] was 10.9%; in experiment [3], 18.5%. Moreover, the activity, negative = inhibition in experiment [4] was 13.1%. The Potency entry in experiment [7], in experiment [8], in experiment [12] and in experiment [11] was “inactive” in each case.
Consider `O=c1[nH][nH]c(=S)c(=O)[nH]1`, for which the Potency in experiment [1] is more than 11.4 µM; in experiment [5] it was more than 46 µM; in experiment [6], more than 9.22 µM. Moreover, the activity change, negative = inhibition in [2] was -2.98%; in [3], 12.7%. In experiment [4], the activity, negative = inhibition is 3.19%. In addition, the Potency result in [7] and in experiment [8] was “inactive” each time. In [10], the activation is 5.24%.
Consider `Clc1ccc(CSC2=NCCN2)cc1Cl`, for which the Potency in experiment [1] is more than 11.4 µM; in experiment [5] it was more than 46 µM; in experiment [6], more than 9.22 µM; in [12] it was 3.16 µM (active). In addition, the activity change, negative = inhibition was -9.06% in [2] and -19.4% in experiment [3]. The activity, negative = inhibition in experiment [4] is -8%. The Potency result in [7] and in experiment [8] was “inactive” each time.
Regarding `O=C(CON1C(=O)c2ccccc2C1=O)c1ccccc1`, the Potency in [1] was more than 11.4 µM; in [5], more than 46 µM; in experiment [6] it was more than 9.22 µM. In addition, the activity change, negative = inhibition was -3.99% in experiment [2] and 4.1% in experiment [3]. The activity, negative = inhibition in experiment [4] was 1.01%. The Potency result in [7] and in [8] was “inactive” each time. Further, the activation in experiment [10] is -13.1%.
For the compound `CC(=O)/C(=C\c1ccccc1F)C(=O)c1ccccc1`, the Potency is more than 11.4 µM in experiment [1], more than 46 µM in experiment [5], more than 9.22 µM in experiment [6] and 2 µM (active) in experiment [11]. In addition, the figures for the activity change, negative = inhibition in [2] and in [3] were -4.86% and 2.06%, respectively. Also, in [4], the activity, negative = inhibition is -1.38%. The Potency result in [7] and in [8] was “inactive” throughout.
For the compound `O=C(O)CC[C@@H](C(=O)O)N1C(=O)[C@@H]2[C@@H]3CC[C@H](C3)[C@@H]2C1=O`, the Potency in [1] was more than 11.4 µM; in experiment [5] it was more than 46 µM; in [6], more than 9.22 µM. Also, the activity change, negative = inhibition is 11.4% in experiment [2] and 3.45% in [3]. Further, the activity, negative = inhibition in experiment [4] is -17%. Further, the Potency result in [7], in [8] and in [11] was “inactive” each time.
